CYP2C19 activ = activators of human cytochrome P450 2C19; recombinant CYP2C19, luciferin-H EGE luminescence; stronger effect = higher value; 0 = fully inhibited enzyme, 1 = untreated enzyme; activation factor at 5 µM; P33261; 96,000 tested, under 10 active;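 active = activation factor of at least 2 at 5 µM in the primary screen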;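 also: 0 = wells with 2.5 mM tranylcypromine and 1 = vehicle-only wells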
CYP2C9 inh = inhibitors of human CYP2C9; P11712; CYP2C9 Supersomes, luciferin-H conversion, luminescence; inhibition, % at 5 µM; actives 20% (n = 96,000);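 active = blocking of liver enzyme CYP2C9 beyond about 50% at 5 µM, limit read from the data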
CD11b adhes inh = blocks human CD11b/CD18 adhesion to fibrinogen; inhibition, % at 10 µM; AID 1497; K562 CD11b/CD18 adhesion to fibrinogen, ATPlite luminescence; Mn2+ added to activate the integrin; P05107+P11215; actives 0.54% (n = 93,000);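 active = primary inhibition of 50% or more at 10 µM, then 40% or more on retest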
Target sequence (P05107 whole entry, looked up, other chains not shown): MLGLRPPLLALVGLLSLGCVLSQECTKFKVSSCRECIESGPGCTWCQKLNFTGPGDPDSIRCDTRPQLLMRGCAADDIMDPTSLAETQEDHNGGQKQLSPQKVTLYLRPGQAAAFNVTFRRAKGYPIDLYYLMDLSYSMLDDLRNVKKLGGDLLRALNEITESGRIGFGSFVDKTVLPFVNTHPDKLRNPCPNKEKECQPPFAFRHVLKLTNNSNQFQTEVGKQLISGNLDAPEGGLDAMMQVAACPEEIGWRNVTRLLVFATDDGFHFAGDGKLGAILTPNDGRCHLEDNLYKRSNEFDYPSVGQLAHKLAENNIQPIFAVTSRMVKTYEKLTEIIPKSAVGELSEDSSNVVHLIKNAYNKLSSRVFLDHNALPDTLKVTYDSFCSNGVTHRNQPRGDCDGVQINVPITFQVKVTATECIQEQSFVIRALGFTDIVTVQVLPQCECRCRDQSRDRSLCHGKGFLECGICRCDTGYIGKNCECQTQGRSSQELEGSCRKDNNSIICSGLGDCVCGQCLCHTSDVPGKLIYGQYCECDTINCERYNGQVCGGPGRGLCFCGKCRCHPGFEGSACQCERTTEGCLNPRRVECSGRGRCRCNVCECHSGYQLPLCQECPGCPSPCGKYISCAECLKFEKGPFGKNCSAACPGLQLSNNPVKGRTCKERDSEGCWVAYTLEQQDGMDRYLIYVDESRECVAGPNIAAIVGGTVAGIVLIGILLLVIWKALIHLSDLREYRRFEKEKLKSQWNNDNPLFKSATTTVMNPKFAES
CYP2C19 inh = inhibitors of human CYP2C19 | P33261 | CYP2C19 Supersomes, luciferin-H EGE luminescence, 30 min | inhibition, % at 5 µM | actives 21% (n = 96,000) | AID 778;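 active = CYP2C19 inhibition above a set limit at 5 µM in the primary screen, cut at about 50% in these data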;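 also: plate controls were negative control wells for no effect and 2.5 mM tranylcypromine positive control for full effect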
CYP2C9 act = CYP2C9 (human) activation | AID 1024 | recombinant CYP2C9, luciferin-H conversion, luminescence; stronger effect = higher value; factor 1 = untreated enzyme, 0 = blocked | activation factor at 5 µM | actives 1.4% (n = 96,000);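 active = activation factor of 2 or more for CYP2C9 at a 5 µM dose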;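 also: 0 = sulfaphenazole-blocked wells and 1 = vehicle-only wells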
CD11b adhes enh = enhancers of human CD11b/CD18 binding to fibrinogen. actives 0.07% (n = 93,000). activation, % at 10 µM. P05107+P11215. AID 1499. K562 CD11b/CD18 adhesion to fibrinogen, ATPlite luminescence;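 active = 10 µM primary screen giving 50% or more activity, confirmed by 40% or more on retest at that dose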
* marks the source's active call; other numbers are inactive results. An excerpt weighted towards active compounds, which were near 28% of everything screened.

What do the screens show for `O=C(c1cc2c(ccc3ccccc32)o1)N1CCN(c2ncc(C(F)(F)F)cc2Cl)CC1`?
CYP2C19 activ: 0.8; CYP2C9 inh: 2.1; CD11b adhes inh: 19.5; CYP2C19 inh: 16.8; CYP2C9 act: 1; CD11b adhes enh: -3.0

How did CCOc1ccc2[nH]c(=O)c(CN(Cc3cccs3)C(CC)c3nnnn3C(C)(C)CC)cc2c1 (configuration not stated) do in these assays?
CYP2C19 activ: 0.4; CYP2C9 inh: 87.3*; CD11b adhes inh: 22.8; CYP2C19 inh: 62.7*; CYP2C9 act: 0.1; CD11b adhes enh: -5.6

What do the screens show for `CC1CCN(C(c2ccc(N(C)C)cc2)c2nnnn2C(C)(C)C)CC1` (configuration not stated)?
CYP2C19 activ: 0.4; CYP2C9 inh: 22.8; CD11b adhes inh: -1.8; CYP2C19 inh: 59.5*; CYP2C9 act: 0.8; CD11b adhes enh: -2.8

Results for Cc1ccc(N(CC(=O)O)S(=O)(=O)c2cccc3nonc23)cc1 ?
CYP2C19 activ: 0.9; CYP2C9 inh: 14.4; CD11b adhes inh: -11.3; CYP2C19 inh: 6.4; CYP2C9 act: 0.9; CD11b adhes enh: 2.9

How did O=C(CCn1c(=S)[nH]c2cc3c(cc2c1=O)OCO3)N1CCc2ccccc2C1 do in these assays?
CYP2C19 activ: 0.1; CYP2C9 inh: 78.9*; CD11b adhes inh: -33.6; CYP2C19 inh: 90.7*; CYP2C9 act: 0.2; CD11b adhes enh: -0.6

What do the screens show for `COc1ccc(C(=O)N(Cc2nc(-c3ccc(C)cc3)no2)C(C)C)cc1OC`?
CYP2C19 activ: 0.5; CYP2C9 inh: 57.7*; CD11b adhes inh: -10.3; CYP2C19 inh: 54.7*; CYP2C9 act: 0.4; CD11b adhes enh: 4.3

Results for Cc1cc(C)nc(N(C#N)CN2C(=O)c3ccccc3S2(=O)=O)n1 ?
CYP2C19 activ: 0.8; CYP2C9 inh: -70.1; CD11b adhes inh: -6.9; CYP2C19 inh: 23.5; CYP2C9 act: 1.7; CD11b adhes enh: 1.5

Results for COC(=O)c1c(NC(=O)CC2SCC(C(=O)OC)NC2=O)sc2c1CCCC2 (configuration not stated) ?
CYP2C19 activ: 0.3; CYP2C9 inh: -123.5; CD11b adhes inh: 9.8; CYP2C19 inh: 68.7*; CYP2C9 act: 2.2*; CD11b adhes enh: 1.3

How did C=CCOC(=O)C1=C(C)NC(=O)NC1c1ccc(Cl)cc1 (configuration not stated) do in these assays?
CYP2C19 activ: 0; CYP2C9 inh: 66.1*; CD11b adhes inh: 6.2; CYP2C19 inh: 100.4*; CYP2C9 act: 0.3; CD11b adhes enh: 0.9

How did COc1cccc(CNC(=O)Cn2c(=O)oc3ccccc32)c1OC do in these assays?
CYP2C19 activ: 0.3; CYP2C9 inh: 4.0; CD11b adhes inh: -1.4; CYP2C19 inh: 65.6*; CYP2C9 act: 1; CD11b adhes enh: -7.3

What do the screens show for `O=C(c1ccc(CNc2c(NC3CCCCC3)c(=O)c2=O)cc1)N1CCc2ccccc21`?
CYP2C19 activ: 0.9; CYP2C9 inh: 19.2; CD11b adhes inh: -8.4; CYP2C19 inh: 5.2; CYP2C9 act: 0.8; CD11b adhes enh: 55.2

Results for O=C(c1ccc(Oc2ccccc2)cc1)c1nc2c(n1O)CCCC2 ?
CYP2C19 activ: 0.8; CYP2C9 inh: 67.3*; CD11b adhes inh: -42.7; CYP2C19 inh: 15.5; CYP2C9 act: 0.3; CD11b adhes enh: -5.6

How did COc1ccc(C(=O)NCCn2cc(SCC(=O)NCc3ccco3)c3ccccc32)cc1 do in these assays?
CYP2C19 activ: 0; CYP2C9 inh: 85.4*; CD11b adhes inh: -1.0; CYP2C19 inh: 96.1*; CYP2C9 act: 0.1; CD11b adhes enh: -6.1

What do the screens show for `O=C(c1ccccc1CCc1ccccc1)N1CCN(c2ccccn2)CC1`?
CYP2C19 activ: 0.1; CYP2C9 inh: 94.6*; CD11b adhes inh: -19.0; CYP2C19 inh: 90.8*; CYP2C9 act: 0.1; CD11b adhes enh: 4.3

How did O=C1CCCc2ccccc2N1Cc1c(Cl)cccc1Cl do in these assays?
CYP2C19 activ: 0; CYP2C9 inh: 90.8*; CD11b adhes inh: 2.5; CYP2C19 inh: 95.7*; CYP2C9 act: 0.1; CD11b adhes enh: -1.6

Results for COc1ccc(CN2CCn3ncc(C(=O)Nc4cccc(C)c4)c3C2=O)cc1 ?
CYP2C19 activ: 1; CYP2C9 inh: 2.8; CD11b adhes inh: 6.3; CYP2C19 inh: -3.5; CYP2C9 act: 1; CD11b adhes enh: -6.2

How did O=C1N(Cc2ccccc2F)c2ccccc2C12OCCCO2 do in these assays?
CYP2C19 activ: 0.4; CYP2C9 inh: -38.8; CD11b adhes inh: 0.3; CYP2C19 inh: 57.3*; CYP2C9 act: 1.4; CD11b adhes enh: 4.5
